The source made the active and inactive calls. Unless noted, the rule behind the calls is not given here.
Key:
[1] = tested on: Wnt5a (protein binding on small-molecule microarray); experiment: Wnt5a binders on small-molecule microarray, primary screen, biophysical, 635/667 nm fluorescence (AID 1142); details: 635 nm fluorescence, higher = more signal;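 note: fluorescence read at 667 nm with signal to noise per printed feature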
[2] = cell viability in Huh7 cells, primary screen, cytotoxicity control for HCV replication inhibitor project, CellTiter-Glo luminescence, basal, 48 h (AID 1143); details: Huh7 HCV replicon, higher = more signal, called active from +8 up or from −8 down;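 note: Huh7 hepatoma cells carrying a hepatitis C replication reporter with no stimulus; test concentration not given here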
[3] = P. aeruginosa biofilm formation inhibitors, primary screen, PAO1 strain, BacTiter-Glo luminescence, LB-PBS (AID 1144); details: 12 h, higher = more signal
[4] = CREB reporter modulators without forskolin, primary screen, cell-based, PC12, CRE-LacZ reporter, unstimulated (AID 1145); details: no forskolin, luminescence, 4.5 h, higher = more signal, called active from +8 up or from −8 down
[5] = CREB reporter modulators under forskolin, primary screen, cell-based, PC12, CRE-LacZ reporter, forskolin-stimulated (AID 1146); details: luminescence, 4.5 h, higher = more signal, called active from +8 up or from −8 down;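 note: PC12 cells with 6xCRE LacZ reporter stimulated by forskolin 10 µM; beta-galactosidase reporter signal reflecting CREB driven transcription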
[6] = molecular target: Streptavidin (Streptomyces avidinii) (UniProt P22629); experiment: streptavidin binders on small-molecule microarray, primary screen, artefact control for SMM compound annotation, biophysical, 635/667 nm fluorescence (AID 1147); details: streptavidin binding, higher = more signal;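 note: signal reflects streptavidin binding to arrayed compounds as a control protein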
[7] = small-molecule binders of probe aInhba, primary screen, biochemical, small-molecule microarray, 635/667 nm fluorescence (AID 1148); details: higher = more signal;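 note: score merges 667nm spot fluorescence with signal-to-noise for antibody binding to printed compounds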
Torsin-1A (Homo sapiens) [8] = molecular target: Torsin-1A (Homo sapiens) (UniProt O14656); experiment: torsin A binders from cell lysate, primary screen, small-molecule microarray, wild-type, 635/667 nm (AID 1149); details: COS7 hTOR1A-WT lysate, 635 nm fluorescence, higher = more signal
Torsin-1A (Homo sapiens) [9] = molecular target: Torsin-1A (Homo sapiens) (UniProt O14656); experiment: small-molecule binders of mutant TOR1A in lysate, primary screen, cell lysate, small-molecule microarray, COS7 lysate, 635/667 nm fluorescence (AID 1150); details: COS7 hTOR1A mutant lysate, 635 nm fluorescence, higher = more signal;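 note: score pools 667 nm emission and signal to noise measuring lysate protein binding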
[10] = tested on: Sonic hedgehog protein (Shh); experiment: small-molecule binders of Shh protein, primary screen, biochemical, small-molecule microarray, 635/667 nm fluorescence (AID 1151); details: small-molecule microarray binding, 635 nm fluorescence; higher = more signal;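 note: Shh protein binding to compounds spotted on small-molecule microarray slides; score combines spot fluorescence intensity with signal-to-noise across triplicate slides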
[11] = E. coli DRC41 culture turbidity changes, primary screen, E. coli filamentation inducer project, strain DRC41, OD650, 48 h (AID 1152);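 note: E. coli MC1000 strain DRC41 lacking acrAB efflux pump and sulA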; details: E. coli DRC41 (acrAB sulA), higher = more signal, called active from +8 up or from −8 down
[12] = small-molecule binders of probe aLefty1, primary screen, biochemical, small-molecule microarray, 635/667 nm fluorescence (AID 1153); details: higher = more signal;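 note: score merges spot fluorescence with signal-to-noise ratio from the scanned slide images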
[13] = PSAC antagonists in infected red cells, primary screen, cell-based, P. falciparum Indochina, OD700, 1 h (AID 1154); details: P. falciparum Indochina infected RBC osmotic lysis, higher = more signal, called active from +8 up or from −8 down
[14] = PSAC antagonists in infected red cells, primary screen, cell-based, P. falciparum Indochina, OD700, 2 h (AID 1155);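 note: lysis reports solute entry through the parasite surface anion channel PSAC; channel blockers reduce lysis of infected cells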; details: P. falciparum Indochina infected erythrocytes, osmotic lysis OD700; higher = more signal, called active from +8 up or from −8 down
[15] = osmotic lysis modulators in infected erythrocytes, primary screen, PSAC antagonist project, cell-based, P. falciparum Indochina, OD700, 3 h (AID 1156); details: higher = more signal, called active from +8 up or from −8 down
[16] = PSAC antagonists in infected red cells, primary screen, cell-based, P. falciparum Indochina, OD700, 18 h (AID 1157); details: P. falciparum Indochina infected erythrocytes, osmotic lysis OD700, 18 h; higher = more signal, called active from +8 up or from −8 down
[17] = modulators of S6 phosphorylation in cells, primary screen, cell-based, A549, cytoblot, luminescence, serum-stimulated (AID 1158); details: A549 phospho-S6 cytoblot, 5 h, higher = more signal;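 note: serum-stimulated A549 lung adenocarcinoma cells; signal is phosphorylated S6 detected by cytoblot immunostaining with HRP secondary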
[18] = molecular target: NADPH oxidase 2 (Homo sapiens) (UniProt P04839); experiment: NOX2-dependent H2O2 signal modulators, primary screen, NOX inhibitor project, cell-based, HEK293-NOX2, PMA-stimulated, Amplex Red fluorescence (AID 1159); details: 45 min, higher = more signal, called active from +8 up or from −8 down; note: test concentration not given here
[19] = molecular target: NADPH oxidase 4 (Homo sapiens) (UniProt Q9NPH5); experiment: NOX4-dependent H2O2 signal modulators, primary screen, NOX inhibitor project, cell-based, HEK293-NOX4, tetracycline-induced, Amplex Red fluorescence (AID 1160); details: 45 min, higher = more signal, called active from +8 up or from −8 down
[20] = molecular target: NADPH oxidase 5 (Homo sapiens) (UniProt Q96PH1); experiment: NOX5-dependent H2O2 signal modulators, primary screen, NOX inhibitor project, cell-based, HEK293-NOX5, Amplex Red fluorescence (AID 1161); details: HEK293-NOX5, ionomycin, 45 min, higher = more signal
NADPH oxidase 5 (Homo sapiens), sequence (Q96PH1 whole entry, looked up): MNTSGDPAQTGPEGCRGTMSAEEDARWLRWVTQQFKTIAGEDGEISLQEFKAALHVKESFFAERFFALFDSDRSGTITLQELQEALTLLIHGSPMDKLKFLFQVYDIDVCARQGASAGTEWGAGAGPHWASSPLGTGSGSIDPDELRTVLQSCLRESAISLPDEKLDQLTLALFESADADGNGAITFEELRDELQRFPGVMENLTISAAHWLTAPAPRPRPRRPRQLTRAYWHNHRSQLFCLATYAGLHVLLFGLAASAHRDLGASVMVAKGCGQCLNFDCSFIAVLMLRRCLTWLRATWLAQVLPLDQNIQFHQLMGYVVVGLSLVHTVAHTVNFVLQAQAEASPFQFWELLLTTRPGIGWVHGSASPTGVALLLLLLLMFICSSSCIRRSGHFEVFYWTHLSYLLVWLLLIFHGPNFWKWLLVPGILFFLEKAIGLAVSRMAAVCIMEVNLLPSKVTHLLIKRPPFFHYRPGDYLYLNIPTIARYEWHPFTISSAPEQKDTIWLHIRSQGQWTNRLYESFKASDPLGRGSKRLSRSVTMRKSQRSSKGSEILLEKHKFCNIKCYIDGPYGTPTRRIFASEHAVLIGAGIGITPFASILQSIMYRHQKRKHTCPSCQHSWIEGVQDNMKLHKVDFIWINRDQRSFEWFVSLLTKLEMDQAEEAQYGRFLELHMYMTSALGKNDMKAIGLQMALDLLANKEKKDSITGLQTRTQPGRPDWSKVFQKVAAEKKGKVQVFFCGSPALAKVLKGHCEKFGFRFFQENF

Streptavidin (Streptomyces avidinii), sequence (P22629 whole entry, looked up): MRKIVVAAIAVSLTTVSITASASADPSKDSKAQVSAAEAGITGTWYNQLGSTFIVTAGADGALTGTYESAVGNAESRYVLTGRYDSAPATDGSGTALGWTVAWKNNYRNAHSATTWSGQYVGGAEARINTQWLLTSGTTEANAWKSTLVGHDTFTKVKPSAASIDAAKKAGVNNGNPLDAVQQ
NADPH oxidase 4 (Homo sapiens), sequence (Q9NPH5 whole entry, looked up): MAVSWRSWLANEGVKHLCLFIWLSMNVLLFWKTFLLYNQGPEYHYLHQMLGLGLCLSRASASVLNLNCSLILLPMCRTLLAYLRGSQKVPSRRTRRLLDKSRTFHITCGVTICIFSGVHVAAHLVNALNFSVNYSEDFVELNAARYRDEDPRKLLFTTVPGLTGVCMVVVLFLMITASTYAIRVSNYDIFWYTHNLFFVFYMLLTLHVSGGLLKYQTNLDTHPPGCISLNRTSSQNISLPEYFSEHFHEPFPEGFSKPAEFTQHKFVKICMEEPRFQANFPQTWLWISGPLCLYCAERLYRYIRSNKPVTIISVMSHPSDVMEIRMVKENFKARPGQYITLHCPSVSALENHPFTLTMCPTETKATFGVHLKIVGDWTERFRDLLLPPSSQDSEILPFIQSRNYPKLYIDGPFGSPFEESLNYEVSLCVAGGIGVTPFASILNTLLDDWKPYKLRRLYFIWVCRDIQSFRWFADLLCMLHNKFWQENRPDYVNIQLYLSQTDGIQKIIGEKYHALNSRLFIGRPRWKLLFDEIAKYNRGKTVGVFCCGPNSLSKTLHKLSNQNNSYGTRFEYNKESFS
NADPH oxidase 2 (Homo sapiens), sequence (P04839 whole entry, looked up): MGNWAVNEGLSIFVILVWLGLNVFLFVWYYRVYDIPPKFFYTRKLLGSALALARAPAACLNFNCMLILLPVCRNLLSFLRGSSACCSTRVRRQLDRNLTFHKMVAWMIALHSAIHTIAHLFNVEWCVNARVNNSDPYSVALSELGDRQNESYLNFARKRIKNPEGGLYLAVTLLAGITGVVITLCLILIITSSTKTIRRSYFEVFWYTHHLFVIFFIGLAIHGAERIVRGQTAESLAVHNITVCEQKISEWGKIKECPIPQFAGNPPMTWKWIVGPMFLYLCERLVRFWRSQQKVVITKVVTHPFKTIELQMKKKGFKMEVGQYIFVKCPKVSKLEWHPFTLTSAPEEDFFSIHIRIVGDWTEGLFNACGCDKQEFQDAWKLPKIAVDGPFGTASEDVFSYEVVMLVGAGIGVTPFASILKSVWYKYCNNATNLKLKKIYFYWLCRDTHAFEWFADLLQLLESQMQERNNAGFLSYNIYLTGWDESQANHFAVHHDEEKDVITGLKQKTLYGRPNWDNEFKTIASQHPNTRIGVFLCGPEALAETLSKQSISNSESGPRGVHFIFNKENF
Torsin-1A (Homo sapiens), sequence (O14656 whole entry, looked up): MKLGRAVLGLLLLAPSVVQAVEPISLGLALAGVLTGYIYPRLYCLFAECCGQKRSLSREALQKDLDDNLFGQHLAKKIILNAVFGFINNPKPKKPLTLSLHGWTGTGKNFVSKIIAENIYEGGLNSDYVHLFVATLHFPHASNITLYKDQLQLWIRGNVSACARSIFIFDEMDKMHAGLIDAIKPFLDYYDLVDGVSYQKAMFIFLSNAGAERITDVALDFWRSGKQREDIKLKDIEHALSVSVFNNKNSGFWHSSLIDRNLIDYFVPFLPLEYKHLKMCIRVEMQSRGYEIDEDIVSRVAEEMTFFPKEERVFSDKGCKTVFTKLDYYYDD

Row | Compound | composite z-score [1] | z-score [2] | z-score [3] | z-score [4] | z-score [5] | composite z-score [6] | composite z-score [7] | composite z-score (Torsin-1A (Homo sapiens) [8]) | composite z-score (Torsin-1A (Homo sapiens) [9]) | composite z-score [10] | z-score [11] | composite z-score [12] | z-score [13] | z-score [14] | z-score [15] | z-score [16] | z-score [17] | z-score [18] | z-score [19] | z-score [20]
1 | [N-]=[N+]=NCc1ccccc1[C@@H]1OC(c2ccc(OCCCO)cc2)=N[C@]1(Cc1ccccc1N=[N+]=[N-])C(=O)O | 1.04 | -2.25 (inactive) | -1.09 (inactive) | 0.526 (inactive) | -0.638 (inactive) | 0.488 | 0.587 | 0.177 | 0.585 | -0.379 | 0.0786 (inactive) | 0.865 | 22.9 (active) | 6.73 (inactive) | 3.2 (inactive) | 0.982 (inactive) | 0.0708 | -1.51 (inactive) | -0.241 (inactive) | 0.58
2 | COCCOC(=O)N1C(=O)[C@@]2(c3cc(C#CCC(C(=O)OC)C(=O)OC)ccc31)[C@H](C(N)=O)[C@H]1C(=O)O[C@H](c3ccccc3)[C@H](c3ccccc3)N1[C@@H]2c1ccc(O)cc1 | 0.449 | -5.41 (inactive) | -1.01 (inactive) | -0.168 (inactive) | -0.339 (inactive) | -0.0413 | -0.0405 | 0.551 | 0.919 | 1.75 | -0.247 (inactive) | 0.0406 | 26.5 (active) | 12.4 (active) | 3.28 (inactive) | 2.53 (inactive) | -0.255 | 1.29 (inactive) | 0.385 (inactive) | 0.73
3 | CC1CC/C=C\[C@H]2OC34C=CCN(c5ccc(Cl)cc5)C(=O)[C@H]3N(CCCCCCO)C(=O)[C@]4(C)C2C(=O)O1 (stereo not given in full) | -0.765 | 0.641 (inactive) | 0.306 (inactive) | 1 (inactive) | -0.446 (inactive) | -0.963 | -0.239 | -2.03 | -1.7 | -0.12 | 0.348 (inactive) | 0.0999 | -0.108 (inactive) | -0.36 (inactive) | -0.0544 (inactive) | 0.0625 (inactive) | -0.11 | 1.37 (inactive) | 0.37 (inactive) | 1.98

— PubChem BioAssay
